Results reported in the supplement of paper PMC10127200.
Where a name gives a salt, the structure may show the parent alone.

Columns and labels:
Assay in all cases: Euclidean distance of Cell Painting phenotypic profile (signed KS, 77 features) to DMSO centroid (dimensionless distance); 5 or 10 uM (library dependent); higher = stronger phenotypic change vs DMSO (phenoactivity)
Settings in all cases: 48 h
786-O = tested on: 786-O
Procedure, shortened: (§1)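 Stained cells were imaged confocally at 20X with 9 fields per well, after 48 h of exposure to library compounds at 10 or 5 uM (set by library; 0.1% DMSO final). The cells were five cancer lines and a healthy fibroblast line. From the images, Harmony extracted 77 features, each expressed as a signed Kolmogorov-Smirnov statistic relative to same-plate vehicle wells. Phenoactivity is measured as Euclidean distance to the median vehicle profile, using plate-position-corrected, correlation-weighted profiles averaged across replicates at the top dose.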

A549 = tested on: A549
Procedure, shortened: as §1

FB = tested on: FB
Procedure, shortened: as §1

HEPG2 = tested on: HEPG2
Procedure, shortened: as §1

OVCAR4 = tested on: OVCAR4
Procedure, shortened: as §1

DU145 = tested on: DU145
Procedure, shortened: as §1

`CC(C)[C@H]1C(=O)N[C@@H](CCCN=C(N)N)C(=O)NCC(=O)N[C@@H](CC(=O)O)C(=O)N[C@H](Cc2ccccc2)C(=O)N1C` showed an Euclidean distance (786-O) of 4.91, an Euclidean distance (A549) of 2.03 and an Euclidean distance (FB) of 1.25. The Euclidean distance (HEPG2) was 4.74 and the Euclidean distance (OVCAR4) was 2.44.

`CNC(=O)c1c(C)oc2cc(Oc3ncnc4cc(OC)c(OC)cc34)ccc12` [Fruquintinib] showed an Euclidean distance (786-O) of 1.24, an Euclidean distance (A549) of 1.24 and an Euclidean distance (FB) of 2.06. The Euclidean distance (HEPG2) was 0.855 and the Euclidean distance (OVCAR4) was 1.44.

In the case of `CC(C)(Cc1ccc2ccccc2c1)NC[C@@H](O)COc1cccc(Cl)c1C#N`, the Euclidean distance (786-O) is reported as 1.35, the Euclidean distance (A549) is reported as 1.64 and the Euclidean distance (FB) is reported as 1.06. For the same molecule, the Euclidean distance (HEPG2) was 1.77 and the Euclidean distance (OVCAR4) was 1.45.

`COc1ccc2cc1Oc1ccc(cc1)C[C@H]1c3cc(c(OC)cc3CCN1C)Oc1c(OC)c(OC)cc3c1[C@H](C2)N(C)CC3` [Tetrandrine] showed an Euclidean distance (786-O) of 4.3, an Euclidean distance (A549) of 4.1 and an Euclidean distance (FB) of 2.97. For the same molecule, the Euclidean distance (HEPG2) was 1.84 and the Euclidean distance (OVCAR4) was 2.11.

For `CC1=C(/C=C/C(C)=C/C=C/C(C)=C/C(=O)O)C(C)(C)CCC1` [Tretinoin], the Euclidean distance (786-O) was 1.24, the Euclidean distance (A549) was 1.29 and the Euclidean distance (FB) was 2.68. The Euclidean distance (HEPG2) was 1.21 and the Euclidean distance (OVCAR4) was 1.18.

For `NC(=O)Nc1cc(-c2cccc(F)c2)sc1C(=O)N[C@H]1CCCNC1`, the Euclidean distance (786-O) was 3.38, the Euclidean distance (A549) was 3.15 and the Euclidean distance (DU145) was 3.87. For the same molecule, the Euclidean distance (FB) was 3.82 and the Euclidean distance (OVCAR4) was 4.24.

Work on `NC(=O)c1ncn([C@@H]2O[C@H](CO)[C@@H](O)[C@H]2O)c1N` [Acadesine] yielded an Euclidean distance (786-O) of 1, an Euclidean distance (A549) of 1.3 and an Euclidean distance (DU145) of 0.856. The Euclidean distance (FB) was 1.35 and the Euclidean distance (OVCAR4) was 0.909.

In the case of `O=C1c2ccccc2C(=O)C1c1ccccc1` [Phenindione], the Euclidean distance (786-O) is reported as 0.966, the Euclidean distance (A549) is reported as 1.04 and the Euclidean distance (FB) is reported as 1.16. For the same molecule, the Euclidean distance (HEPG2) was 0.74 and the Euclidean distance (OVCAR4) was 1.1.

`Cc1nnc(C(=O)NC(C)(C)c2nc(C(=O)NCc3ccc(F)cc3)c(O)c(=O)n2C)o1` [Raltegravir potassium] showed an Euclidean distance (786-O) of 1.12, an Euclidean distance (A549) of 0.895 and an Euclidean distance (FB) of 1.33. It also gave an Euclidean distance (HEPG2) of 0.632 and an Euclidean distance (OVCAR4) of 1.04.

`c1ccc(C2CN3CCSC3=N2)cc1` (stereo not given) [Tetramisole HCl] was tested, and the Euclidean distance (786-O) was 1.45, the Euclidean distance (A549) was 0.708 and the Euclidean distance (FB) was 1.19. It also gave an Euclidean distance (HEPG2) of 1.31 and an Euclidean distance (OVCAR4) of 1.25.

`Cc1ccc(Sc2ccccc2N2CCNCC2)c(C)c1` [Vortioxetine] showed an Euclidean distance (786-O) of 2.68, an Euclidean distance (A549) of 2.71 and an Euclidean distance (FB) of 2.68. For the same molecule, the Euclidean distance (HEPG2) was 5.06 and the Euclidean distance (OVCAR4) was 2.43.

For `C[C@@H]1C(=O)O[C@H]2C[C@@]34[C@H]5C[C@@H](C(C)(C)C)[C@]36[C@@H](OC(=O)[C@@H]6O)O[C@@]4(C(=O)O5)[C@]21O` [Ginkgolide A], the Euclidean distance (786-O) was 0.788, the Euclidean distance (A549) was 1.51 and the Euclidean distance (DU145) was 1.93. For the same molecule, the Euclidean distance (FB) was 1.46 and the Euclidean distance (OVCAR4) was 1.21.

In the case of `O=c1[nH]nc2c3c(cccc13)N=C(CN1Cc3ccccc3C1)N2`, the Euclidean distance (786-O) is reported as 0.985, the Euclidean distance (A549) is reported as 1.29 and the Euclidean distance (FB) is reported as 1.31. For the same molecule, the Euclidean distance (HEPG2) was 2.35 and the Euclidean distance (OVCAR4) was 1.42.

Work on `CCC(=O)NCC[C@@H]1CCc2ccc3c(c21)CCO3` [Ramelteon] yielded an Euclidean distance (786-O) of 1.15, an Euclidean distance (A549) of 0.978 and an Euclidean distance (FB) of 0.887. For the same molecule, the Euclidean distance (HEPG2) was 1.02 and the Euclidean distance (OVCAR4) was 1.07.

For `CCCCCCCCCC(=O)N[C@@H](Cc1c[nH]c2ccccc12)C(=O)N[C@H](CC(N)=O)C(=O)N[C@@H](CC(=O)O)C(=O)N[C@@H]1C(=O)NCC(=O)N[C@@H](CCCN)C(=O)N[C@@H](CC(=O)O)C(=O)N[C@H](C)C(=O)N[C@@H](CC(=O)O)C(=O)NCC(=O)N[C@H](CO)C(=O)N[C@@H]([C@H](C)CC(=O)O)C(=O)N[C@@H](CC(=O)c2ccccc2N)C(=O)O[C@@H]1C` [Daptomycin], the Euclidean distance (786-O) was 1.06, the Euclidean distance (A549) was 0.544 and the Euclidean distance (FB) was 0.795. For the same molecule, the Euclidean distance (HEPG2) was 0.461 and the Euclidean distance (OVCAR4) was 1.14.

`CO[C@@]12[C@H](COC(N)=O)C3=C(C(=O)C(C)=C(N)C3=O)N1C[C@@H]1N[C@@H]12` [Mitomycin C] gave an Euclidean distance (786-O) of 3.14, an Euclidean distance (A549) of 3.37 and an Euclidean distance (FB) of 3.89. For the same molecule, the Euclidean distance (HEPG2) was 3.46 and the Euclidean distance (OVCAR4) was 3.61.

For `COc1ccc(CN(CCN(C)C)c2ccccn2)cc1` [Pyrilamine Maleate], the Euclidean distance (786-O) was 0.832, the Euclidean distance (A549) was 0.864 and the Euclidean distance (FB) was 1.11. The Euclidean distance (HEPG2) was 0.605 and the Euclidean distance (OVCAR4) was 1.5.

With `CCC1(c2ccccc2)C(=O)NCNC1=O` [Primidone] the Euclidean distance (786-O) was 1.2, the Euclidean distance (A549) was 0.708 and the Euclidean distance (FB) was 1.19. The Euclidean distance (HEPG2) was 0.442 and the Euclidean distance (OVCAR4) was 2.2.

Molecule `O=c1c(-c2ccc(O)cc2)coc2cc(O[C@@H]3O[C@H](CO)[C@@H](O)[C@H](O)[C@H]3O)ccc12` [Daidzin] has an Euclidean distance (786-O) of 0.57, an Euclidean distance (A549) of 0.784 and an Euclidean distance (FB) of 0.914. For the same molecule, the Euclidean distance (HEPG2) was 0.745 and the Euclidean distance (OVCAR4) was 1.17.

In the case of `Nc1nc(N)nc(-c2cc(Cl)ccc2Cl)n1` [Irsogladine], the Euclidean distance (786-O) is reported as 1.09, the Euclidean distance (A549) is reported as 1.05 and the Euclidean distance (FB) is reported as 0.809. The Euclidean distance (HEPG2) was 0.613 and the Euclidean distance (OVCAR4) was 1.41.

In the case of `O=C(NCCN1CCOCC1)c1ccc(Cl)cc1`, the Euclidean distance (786-O) is reported as 1.01, the Euclidean distance (A549) is reported as 1.34 and the Euclidean distance (FB) is reported as 0.812. For the same molecule, the Euclidean distance (HEPG2) was 0.538 and the Euclidean distance (OVCAR4) was 1.07.

For `C=C(C)[C@@H]1CC=C(CO)CC1` [Perillyl alcohol], the Euclidean distance (786-O) was 0.887, the Euclidean distance (A549) was 0.815 and the Euclidean distance (FB) was 0.953. For the same molecule, the Euclidean distance (HEPG2) was 1.09 and the Euclidean distance (OVCAR4) was 1.74.

In the case of `CC1(C)[C@@H](O[C@H]2O[C@H](C(=O)O)[C@@H](O)[C@H](O)[C@H]2O[C@@H]2O[C@H](C(=O)O)[C@@H](O)[C@H](O)[C@H]2O)CC[C@]2(C)[C@H]3C(=O)C=C4[C@@H]5C[C@@](C)(C(=O)O)CC[C@]5(C)CC[C@@]4(C)[C@]3(C)CC[C@@H]12` [Glycyrrhizin (Glycyrrhizic Acid)], the Euclidean distance (786-O) is reported as 1.52, the Euclidean distance (A549) is reported as 0.67 and the Euclidean distance (FB) is reported as 1.38. It also gave an Euclidean distance (HEPG2) of 0.607 and an Euclidean distance (OVCAR4) of 1.47.

`Cc1ccc(C(=O)Nc2ccc(CN3CCN(C)CC3)c(C(F)(F)F)c2)cc1C#Cc1cnc2[nH]ncc2c1` [GZD824 Dimesylate] showed an Euclidean distance (786-O) of 4.23, an Euclidean distance (A549) of 4.68 and an Euclidean distance (FB) of 5.04. The Euclidean distance (HEPG2) was 5.49 and the Euclidean distance (OVCAR4) was 4.87.

Molecule `Cc1c(C)c2c(c(C)c1O)CCC(C)(COc1ccc(CC3SC(=O)NC3=O)cc1)O2` (stereo not given) [Troglitazone (CS-045)] has an Euclidean distance (786-O) of 1.4, an Euclidean distance (A549) of 1.51 and an Euclidean distance (FB) of 0.893. The Euclidean distance (HEPG2) was 0.876 and the Euclidean distance (OVCAR4) was 1.2.

`COc1ccc([C@@H]2Sc3ccccc3N(CCN(C)C)C(=O)[C@@H]2OC(C)=O)cc1` [Diltiazem HCl] gave an Euclidean distance (786-O) of 0.663, an Euclidean distance (A549) of 1.04 and an Euclidean distance (FB) of 0.788. The Euclidean distance (HEPG2) was 0.773 and the Euclidean distance (OVCAR4) was 0.53.

`CN1c2ccccc2C(=O)N2CCc3c([nH]c4ccccc34)C21` (stereo in doubt) [Evodiamine] gave an Euclidean distance (786-O) of 2.67, an Euclidean distance (A549) of 2.85 and an Euclidean distance (FB) of 1.59. The Euclidean distance (HEPG2) was 2.03 and the Euclidean distance (OVCAR4) was 1.81.

In the case of `CCOC(=O)N[C@@H]1CC[C@@H]2[C@@H](C1)C[C@H]1C(=O)O[C@H](C)[C@H]1[C@H]2/C=C/c1ccc(-c2cccc(F)c2)cn1` [Vorapaxar], the Euclidean distance (786-O) is reported as 1.81, the Euclidean distance (A549) is reported as 1.29 and the Euclidean distance (FB) is reported as 2.37. It also gave an Euclidean distance (HEPG2) of 1.49 and an Euclidean distance (OVCAR4) of 1.31.

With `COC(=O)CCc1ccc(OCC(O)CNC(C)C)cc1` (stereo not given) [Esmolol HCl] the Euclidean distance (786-O) was 0.978, the Euclidean distance (A549) was 0.415 and the Euclidean distance (FB) was 0.525. For the same molecule, the Euclidean distance (HEPG2) was 0.386 and the Euclidean distance (OVCAR4) was 1.12.
